Screens from PubChem BioAssay.
Compounds with a hit are over-represented: about 19% of the library has one in this group of screens.
RORg inh = inhibitors of mouse ROR gamma transcriptional activity. P51450. Drosophila S2 Gal4-RORgamma UAS-luciferase reporter, 20 h. Potency, µM (doses to about 53.6 µM), for the others: at the top dose activity change, negative = inhibition, most hits filed as inhibitors. hit rate 5.4% among 310,000. AID 2551; also: nearly all actives have a fitted effect of over 60% in size
Target sequence (P51450 whole entry, looked up, the tested form may be a part): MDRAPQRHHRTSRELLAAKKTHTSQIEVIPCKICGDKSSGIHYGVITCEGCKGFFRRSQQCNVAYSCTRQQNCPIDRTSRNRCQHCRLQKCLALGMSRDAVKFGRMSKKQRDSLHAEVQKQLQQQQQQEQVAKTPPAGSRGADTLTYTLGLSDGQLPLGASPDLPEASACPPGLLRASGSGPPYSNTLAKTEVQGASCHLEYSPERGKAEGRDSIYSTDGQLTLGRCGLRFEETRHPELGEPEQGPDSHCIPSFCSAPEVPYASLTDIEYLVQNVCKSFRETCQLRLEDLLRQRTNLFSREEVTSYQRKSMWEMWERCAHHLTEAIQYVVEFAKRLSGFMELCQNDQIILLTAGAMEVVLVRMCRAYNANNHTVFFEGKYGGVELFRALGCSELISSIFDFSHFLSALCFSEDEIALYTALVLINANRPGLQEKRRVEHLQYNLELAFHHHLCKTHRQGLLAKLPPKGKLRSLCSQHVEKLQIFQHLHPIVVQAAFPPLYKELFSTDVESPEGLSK
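Read-out: Photinus luciferase luminescence; inhibitors lower reporter signal. Insect Schneider cells with Gal4-ROR gamma fusion under metallothionein promoter, UAS reporter; 700 uM final copper sulfate induction, 20 hr, ambient temperature.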
TDP1 block = blocks human tyrosyl-DNA phosphodiesterase 1; Potency, µM (doses to about 130 µM), inactives show at the top dose activity change, negative = inhibition, actives largely listed as inhibitors; Q9NUW8; recombinant TDP1, AlphaScreen DNA substrate cleavage; hit rate 0.28% among 350,000; also: nearly all actives have a fitted effect of over 40% in size
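Steps: enzyme plus compound, 15 min RT; add biotin/phosphotyrosine-FITC oligonucleotide (15 nM final), react 5 min; add donor/acceptor beads (10 ug/ml final), 10 min; read AlphaScreen. Tdp1 at 1 nM final.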
VP16 counter = counter-screen for ROR gamma inhibitors: Gal4-VP16 reporter | Drosophila S2 Gal4-VP16 UAS-luciferase, luminescence, 20 h | Potency, µM (top dose mostly 53.6 µM), without a hit: at the top dose activity, negative = inhibition, hits mostly inhibitors | hit rate 3.5% among 310,000 | AID 2546;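 also: Gal4-VP16 expression switched on by copper sulfate through the metallothionein promoter; nearly all actives have a fitted effect of over 50% in size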
DT40 TDP1 no CPT = qHTS for Inhibitors of human tyrosyl-DNA phosphodiesterase 1 (TDP1): qHTS in cells in absence of CPT. DT40 Tdp1-/- hTDP1 cells, no CPT, ATP luminescence, 48 h. Potency, µM (top dose mostly 46.2 µM), for inactives: at the top dose activity change, negative = growth inhibition, usual class: inhibitors. hit rate 15% among 420,000; also: nearly all actives have a fitted effect of over 55% in size
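Growth of hTDP1-complemented DT40 Tdp1-knockout cells is measured by ATP luminescence after at least 48 hr compound exposure at 37 °C, with DMSO substituting for the 20 nM CPT used in the parallel screen.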
DT40 TDP1 CPT = DT40-hTDP1 cell growth loss with CPT; chicken DT40 Tdp1-/-;hTDP1 cells + 20 nM CPT, ATP luminescence, 48 h; Potency, µM (highest dose often 46.2 µM), for the others: at the highest dose activity change, negative = growth inhibition, usual class: inhibitors; hit rate 12% among 420,000; also: nearly all actives have a fitted effect of over 55% in size
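Chicken DT40 Tdp1-/- cells stably complemented with human TDP1 were seeded at 400 cells/well in medium containing 20 nM camptothecin, exposed to pin-transferred compounds, and grown at 37 °C for at least 48 hr. Viability was read as ATP luminescence.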
* marks the source's active call; other numbers are inactive results; [ ] = another dose, or the depositor's remark. Calls follow the shape of the dose curve; as a rule, active = well fitted curve in the direction sought with a large enough effect; inconclusive = small, poorly fitted or top-dose-only effect, or another doubt; inactive = no such curve, though single readings can be large; an effect the other way counts as inactive or inconclusive. % is scaled to controls: 0 for no effect and ±100 for the full control effect; potency is read from the fitted curve at half-maximal effect.

Screening NS(=O)(=O)c1ccc(NNC(=O)c2ccc(Br)o2)c([N+](=O)[O-])c1 returned TDP1 block 5%, DT40 TDP1 no CPT inconclusive and DT40 TDP1 CPT inconclusive.
Screening COC(=O)C1=C(C(=O)OC)SC(=C2C(=S)C(C)(C)N(C(=O)C3CC3)c3ccccc32)S1 returned RORg inh 8%, TDP1 block 14%, VP16 counter 1%, DT40 TDP1 no CPT inconclusive and DT40 TDP1 CPT inconclusive.
CN(C)c1ccc(N=Nc2ccccc2C(=O)OCC(=O)N(C)c2ccccc2)cc1 was read as RORg inh inconclusive, TDP1 block 3%, VP16 counter -19%, DT40 TDP1 no CPT inconclusive and DT40 TDP1 CPT 21µM*.
Screening COc1ccc(OC)c(NC(=O)c2c(NCc3ccc(C)o3)sc3c2CCCCC3)c1 returned TDP1 block 9%, DT40 TDP1 no CPT 7.3µM* and DT40 TDP1 CPT 6.5µM*.
COc1ccc(NC(=O)CC2SC(N3CCCC3)=NC2=O)cc1Cl (centres undefined) was read as TDP1 block 0%, DT40 TDP1 no CPT inconclusive and DT40 TDP1 CPT -21%.
For CCN1CC(CN(C)Cc2cn(-c3cccc(C)c3)nc2-c2cccc(F)c2)CC1=O (centres undefined) the results were RORg inh 26%, TDP1 block 0%, VP16 counter -10%, DT40 TDP1 no CPT 18µM* and DT40 TDP1 CPT 16µM*.
For CC(C)NC(=O)C1C(c2ccccc2)=Nc2ccccc2N1C(=O)c1cc(Cl)cc(Cl)c1 (centres undefined) the results were DT40 TDP1 no CPT inconclusive and DT40 TDP1 CPT 23µM*.
Screening CC(C)NCC(O)c1ccc(O)c(O)c1 (centres undefined) returned RORg inh -11%, TDP1 block -9%[56.1 µM], VP16 counter -1%, DT40 TDP1 no CPT -24% and DT40 TDP1 CPT inconclusive.
`O=S(=O)(Nc1cccc(S(=O)(=O)N2CCCC2)c1)c1ccc(Cl)s1` gave TDP1 block -2%[56.1 µM], DT40 TDP1 no CPT -6% and DT40 TDP1 CPT -17%.
`CC1Cc2ccccc2N1S(=O)(=O)c1cccc(C(=O)NNC(=O)c2ccccc2F)c1` (centres undefined) gave TDP1 block -1%, DT40 TDP1 no CPT inconclusive and DT40 TDP1 CPT -18%.
NC(=S)N/N=C/c1ccccc1OC(=O)/C=C/c1ccccc1 was read as RORg inh 3.5µM*, TDP1 block 6%, VP16 counter 3.5µM*, DT40 TDP1 no CPT 0.52µM* and DT40 TDP1 CPT 5.2µM*.
For CCc1ccc(CN(C)C(=O)c2cc(COc3cc(C)c(Cl)c(C)c3)on2)nc1 the results were RORg inh 15%, TDP1 block -4%, VP16 counter 6%, DT40 TDP1 no CPT inconclusive and DT40 TDP1 CPT 16µM*.
For C=CCN(c1ccccc1OC)S(=O)(=O)c1cccc(C(=O)OCC(=O)N2CCOCC2)c1 the results were TDP1 block 0%, DT40 TDP1 no CPT inconclusive and DT40 TDP1 CPT -25%.
Screening Cc1ccc([C@@H]2C[C@H]3CN(Cc4cccc(Cl)c4)C(=O)[C@]34CCCN24)o1 returned RORg inh 2%, TDP1 block 1%, VP16 counter 27%, DT40 TDP1 no CPT -10% and DT40 TDP1 CPT -8%.
COc1ccc(N2CCN(CC(=O)N3N=CCC3c3ccccc3)CC2)cc1 (centres undefined) was read as RORg inh 22%, TDP1 block -3%, VP16 counter -11%, DT40 TDP1 no CPT 10% and DT40 TDP1 CPT 12%.
For CCc1ccc(NC(=O)N2CC=C(c3c[nH]c4ccccc34)CC2)cc1 the results were TDP1 block 2%, DT40 TDP1 no CPT 5.2µM* and DT40 TDP1 CPT 5.8µM*.
Fc1ccc(C2=NNC(=NCc3ccccc3)SC2)cc1F was read as RORg inh 14µM*, TDP1 block 6%, VP16 counter -26%, DT40 TDP1 no CPT inconclusive and DT40 TDP1 CPT -17%.
CCc1ccc(NC(=S)NC2CC3CCCC(C2)N3Cc2cccs2)cc1 (centres undefined) was read as RORg inh 2µM*, TDP1 block 4%, VP16 counter 13µM*, DT40 TDP1 no CPT inconclusive and DT40 TDP1 CPT 18µM*.
COc1ccc(NC(=O)CSCC(=O)Nc2ccccc2N2CCCCC2)cc1 was read as TDP1 block -8%, DT40 TDP1 no CPT 29µM* and DT40 TDP1 CPT inconclusive.
O=C(c1ccncc1)N1CCN(c2cccc(C(F)(F)F)c2)CC1 was read as RORg inh 1%, TDP1 block -1%, VP16 counter 0%, DT40 TDP1 no CPT inconclusive and DT40 TDP1 CPT inconclusive.
Screening Cc1nn(-c2ccccc2)c2sc(C(=O)N(CC(=O)NC(C)(C)C)Cc3ccco3)cc12 returned RORg inh -17%, TDP1 block -5%, VP16 counter 0%[0.365 µM], DT40 TDP1 no CPT inconclusive and DT40 TDP1 CPT inconclusive.
For COc1cccc(-c2nnc(N)o2)c1 the results were RORg inh 18%, TDP1 block 2%, VP16 counter -2%, DT40 TDP1 no CPT -17% and DT40 TDP1 CPT 0%.
`Cc1ccccc1-c1nc(CN2CCCC2c2ccc(F)cc2)c(C)o1` (centres undefined) gave RORg inh -42%, TDP1 block 4%, VP16 counter 2%, DT40 TDP1 no CPT 16µM* and DT40 TDP1 CPT 21µM*.
For O=C(COc1ccc([N+](=O)[O-])cc1)Nc1cc(S(=O)(=O)N2CCCCC2)ccc1N1CCCCC1 the results were DT40 TDP1 no CPT inconclusive and DT40 TDP1 CPT -25%.
CC(C)CNC(=S)Nc1ccc(Oc2ccccc2)cc1 was read as RORg inh 3.5µM*, TDP1 block -8%, VP16 counter 4µM*, DT40 TDP1 no CPT inconclusive and DT40 TDP1 CPT inconclusive.
CCCC(=O)O[C@@H]1C[C@@H](C)N(C(=O)c2ccccc2)c2ccc(C)cc21 was read as RORg inh 2%, TDP1 block -3%, VP16 counter -1%, DT40 TDP1 no CPT 21µM* and DT40 TDP1 CPT 21µM*.
Cc1cccc(OCC(=O)Nc2ccccc2N2CCCCC2)c1 was read as RORg inh 2%, TDP1 block -2%, VP16 counter -2%, DT40 TDP1 no CPT inconclusive and DT40 TDP1 CPT 12µM*.
Cc1ccc(-c2c[n+](Cc3ccc(Cl)cc3)c3n2CCC3)cc1 was read as RORg inh 11%, TDP1 block 1%, VP16 counter -28%, DT40 TDP1 no CPT 3.7µM* and DT40 TDP1 CPT 4.1µM*.
Screening CC(C)NC(=O)c1onc(CSc2ccc(F)c(F)c2)c1C(=O)NC(C)C returned DT40 TDP1 no CPT -11% and DT40 TDP1 CPT inconclusive.
For Cc1cc(-c2ccc(C)c(S(=O)(=O)N(C(C)C)C3CCCCC3)c2)on1 the results were TDP1 block -5%, DT40 TDP1 no CPT inconclusive and DT40 TDP1 CPT 21µM*.
